The text below walks through data of PubChem BioAssay AID488940 (National Center for Advancing Translational Sciences (NCATS), 2010).

Molecules are shown by their SMILES. Active and inactive are the calls of the source. Calls come from the whole dose curve.

Chain of DNA repair nuclease/redox regulator APEX1 (Homo sapiens) (P27695 whole entry, looked up): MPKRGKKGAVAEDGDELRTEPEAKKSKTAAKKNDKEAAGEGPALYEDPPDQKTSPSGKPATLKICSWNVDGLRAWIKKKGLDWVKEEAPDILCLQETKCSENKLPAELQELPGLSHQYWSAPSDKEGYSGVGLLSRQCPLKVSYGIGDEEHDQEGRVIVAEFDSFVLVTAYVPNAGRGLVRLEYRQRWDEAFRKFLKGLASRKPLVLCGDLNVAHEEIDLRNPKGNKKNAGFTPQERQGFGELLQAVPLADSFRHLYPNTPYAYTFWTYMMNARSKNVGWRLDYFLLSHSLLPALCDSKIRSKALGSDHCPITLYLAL

The assay has as its target DNA repair nuclease/redox regulator APEX1 (Homo sapiens) (UniProt P27695). Kind of assay: Radiotracer Incision Assay (RIA) for Inhibitors of Human Apurinic/apyrimidinic Endonuclease 1 (APE1). Conditions: Recombinant APE1, radiolabeled AP-DNA incision, gel. From the text: The apurinic/apyrimidinic endonuclease APE1 is the primary mammalian enzyme responsible for the removal of abasic (or AP) sites in DNA and functions centrally in the base excision DNA repair (BER) pathway. […] Thus, targeting APE1 could improve the efficacy of current treatment paradigms by promoting selective sensitization or protection of diseased and normal cells, respectively. This secondary Radiotracer Incision Assay was implemented to validated hits from the primary screen (AID 2517).
Recombinant wild type APE1 protein was purified as previously described (Erzberger et al., NAR, 1998). Fifty pg of APE1 (~140 pM) was incubated without (positive control containing 1% DMSO) or with 100 microM of the indicated inhibitor at room temperature in RIA buffer (50 mM Tris pH 7.5, 25 mM NaCl, 1mM MgCl2, 1 mM DTT, 0.01% Tween -20) for 15 min. One-half pmol of 32P 5'-radiolabeled AP-DNA substrate (18 mer) was added to a 10 microL final volume (see Wilson et al., JBC, 1995), and the reactions were incubated at 37 °C for 5 min and stopped by adding stop buffer (0.05% Bromophenol blue/ Xylene cyanol dissolved in 95% formamide, 20 mM EDTA) and heating at 950C for 10 min. Intact substrate was separated from incised product on a 15% polyacrylamide denaturing gel in tris boric acid EDTA buffer. Following electrophoresis, the gel was subjected to standard phosphoimager analysis using the ImageQuant 5.2 software, and the percent incision activity (amount of substrate converted to product) was calculated.
Turning to `CC(=O)Nc1sc2c(c1-c1nc3ccccc3s1)CCN(C)C2`, the Potency was 5 µM (active).

`CC(=O)Nc1sc2c(c1-c1nc3ccccc3s1)CCN(C(C)C)CC2`: the Potency was 13 µM (active).

For `CC(=O)Nc1sc2c(c1-c1nc3ccccc3o1)CCN(C(C)C)C2`, the Potency is 13 µM (active).

With `CC(=O)Nc1sc2c(c1-c1nc3ccccc3s1)CCCN(C(C)C)C2`, the Potency is 14 µM (active).

As to `O=C(Nc1sc2c(c1-c1nc3ccccc3s1)CCNC2)C(F)F`, the Potency is 4 µM (active).

For `CC(=O)Nc1sc2c(c1-c1nc3ccccc3s1)CCN(C(C)=O)C2`, the Potency is 5 µM (active).

Regarding `CC(=O)Nc1sc2c(c1-c1nc(-c3ccccc3)cs1)CCN(C(C)C)C2`, the Potency was 3 µM (active).

Regarding `CC(=O)Nc1sc2c(c1-c1nc3ccccc3s1)CCCNC2`, the Potency was 7 µM (active).

With `CC(=O)Nc1sc2c(c1-c1nc3ccccc3s1)CCNC2`, the Potency was 5 µM (active).

`CC(=O)Nc1sc2c(c1-c1nc3ccccc3s1)CCS(=O)(=O)C2`: the Potency was 77 µM (active).

With `CC(=O)Nc1sc2c(c1-c1nc3ccccc3s1)CCN(C(C)C)C2`, the Potency was 19 µM (active).

As for `CC(=O)Nc1sc2c(c1-c1nc3ccccc3s1)CN(C(C)C)C2`, the Potency is 4 µM (active).
